ChEMBL document CHEMBL3433997, “St. Jude Leishmania screening dataset” (2016)

Each molecule was assayed against Solute carrier family 2, facilitated glucose transporter member 1 (Homo sapiens) (UniProt P11166) (assay: ST_JUDE_LEISH: Cytotoxicity at 2uM final concentration against transgenic Leishmania Mexicana promastigotes LmGLUT1 that are glucose transport deficient and complemented with the human glucose transporter GLUT1. Activity is measured by DNA content using SYBR green in vitro).
Sequence of Solute carrier family 2, facilitated glucose transporter member 1 (Homo sapiens) (P11166 whole entry): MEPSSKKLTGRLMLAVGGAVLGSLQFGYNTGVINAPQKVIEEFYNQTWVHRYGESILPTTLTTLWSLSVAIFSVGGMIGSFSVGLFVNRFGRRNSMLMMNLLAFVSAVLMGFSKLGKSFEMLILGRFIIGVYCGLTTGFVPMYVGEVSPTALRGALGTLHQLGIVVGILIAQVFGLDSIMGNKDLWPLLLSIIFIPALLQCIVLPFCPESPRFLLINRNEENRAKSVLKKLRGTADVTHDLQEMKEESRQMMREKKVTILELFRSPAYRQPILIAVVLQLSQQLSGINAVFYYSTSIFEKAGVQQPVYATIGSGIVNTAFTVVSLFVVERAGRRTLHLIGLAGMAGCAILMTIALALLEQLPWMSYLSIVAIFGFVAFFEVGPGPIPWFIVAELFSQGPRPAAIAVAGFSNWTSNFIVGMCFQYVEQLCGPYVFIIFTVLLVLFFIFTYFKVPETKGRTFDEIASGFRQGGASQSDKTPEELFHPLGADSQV
Format: functional
Work on `Cn1nc(-c2cccc(CNC3CCc4ccccc43)c2)c2cnc(NC3CCCC3)nc21` (stereo not given) yielded an inhibition of 2.84%. Molecule `CCNC(C)(C)CN(Cc1ccc(-c2ccc(C(F)(F)F)cc2)cc1)C(=O)Cn1c(SCc2ccc(F)cc2)nc(=O)c2c1CCC2` has an inhibition of 8.5%. `CC1CC(NCCCNc2cc(=O)c3ccccc3[nH]2)c2cc(Cl)c(Cl)c(Cl)c21` (stereo not given) gave an inhibition of -1.12%. In the case of `Cc1cccc2nc(-c3ccc(-c4cccc(CN5CCC(N)C5)c4)s3)[nH]c12` (stereo not given), the inhibition is reported as 9.02%. With `Cc1ncc(CN2CCC(C(=O)Nc3ccc(-c4nc5ccccc5o4)cc3)CC2)s1` the inhibition was -2.13%. With `O=C(CCCCCNC(=O)c1ccc(O)c(-c2ccc(Cl)c(Cl)c2)c1)NCCN1CCCCC1` the inhibition was 2.71%. `CC(=O)Nc1ccc(CN2CCc3ccc(NS(=O)(=O)c4ccc(-c5cccc(C(F)(F)F)c5)cc4)cc3CC2)s1` showed an inhibition of 2.54%. In the case of `CCCCCCOc1ccc(/C(N)=N\Cc2ccccc2)c2c1CCCC2`, the inhibition is reported as 2.62%. With `CCOC(=O)c1ccc(OCc2ccc(-c3ccccc3)cc2)cc1` the inhibition was -0.38%. `Cc1cc(N[C@@H](CC(C)C)C(=O)NCCOc2ccccc2)nc(NCCc2ccccc2)n1` gave an inhibition of 1.89%. `O=C(NC1CCN(Cc2ccc3c(c2)OCCO3)CC1)c1ccc(-c2cccc(C(F)(F)F)c2)s1` was tested, and the inhibition was 3.14%. In the case of `CCCOc1cccc(C(=O)N[C@@H](Cc2ccccc2)[C@H](O)CNCc2ccccc2OC)c1`, the inhibition is reported as 3.73%. For `Cc1cccc2nc(-c3cccc(-c4ccc(CNCCCN5CCCC5=O)cc4)c3)[nH]c12`, the inhibition was 9.26%. Work on `COc1ccc2nccc(N3CCC(O)(CCNCc4ccc5c(n4)NC(=O)CO5)CC3)c2n1` yielded an inhibition of 2.27%. For `COc1ccc(Nc2nc(NCc3ccco3)c3ccccc3n2)cc1`, the inhibition was 25.5%. `O=C(O[C@H]1CN[C@H](C#Cc2cc3c(Nc4ccc(OCc5cccc(F)c5)c(Cl)c4)ncnc3s2)C1)N1CCCC1` was tested, and the inhibition was 3.78%. `CCCc1cc(Cc2cnc(N)nc2N)cc(CCC)c1OCCCCC(=O)O` was tested, and the inhibition was 1.12%. Work on `COc1ccc2ncc(F)c(CCN3CCC(CNCc4cccc5c4OCO5)CC3)c2n1` yielded an inhibition of 2.01%. With `Cc1nnsc1C(=O)Nc1cccc(-c2ccc(-c3nc4cccc(C)c4[nH]3)s2)c1` the inhibition was 1.88%. For `CCc1ccc(CN(Cc2ccc(C)cc2)Cc2ccc(NC(C)=O)cc2)cc1`, the inhibition was 2.72%. For `O=C1CCCN1CCCNCc1cccc(-c2ccc(-c3nc4cc(C(F)(F)F)ccc4[nH]3)cc2)c1`, the inhibition was 13.5%. `NC(=O)c1ccsc1NC(=O)CNC(c1ccccc1)c1ccccc1` showed an inhibition of 2.02%. `CCCC(C)Nc1nc(C)cc(N[C@@H](Cc2ccccc2)C(=O)Nc2ccc(OC)cc2)n1` (stereo not given in full) was tested, and the inhibition was 4.27%. For `CCCCn1c(N)c(N(Cc2ccco2)C(=O)C=Cc2cc(OC)c3c(c2)OCCO3)c(O)nc1=O`, the inhibition was 3.56%. In the case of `CCOC(=O)c1ccc(NC(=O)N[C@@H](Cc2ccc(O)cc2)C(=O)NC2CCN(Cc3ccc4c(c3)OCO4)CC2)cc1`, the inhibition is reported as 0.57%. `CC(=O)c1ccc(-c2ccc(C(=O)NCCCCN3CCC(c4ccc5c(c4OCC(N)=O)CCCC5)CC3)cc2)s1` showed an inhibition of 1.36%. Work on `Cc1cnc(-c2ccc(NC(=O)c3coc4ccc(N5CC(C)N(C)C(C)C5)cc34)cc2)o1` (stereo not given) yielded an inhibition of -0.6%. With `CC(=O)Nc1ccccc1OCc1cc2cc(C(=O)N3CCC(N4C(=O)OCc5ccccc54)CC3)ccc2o1` the inhibition was 4.21%. `Cn1nc(-c2ccc(CN[C@@H]3CCc4ccc(O)cc43)cc2)c2cnc(NCCCN3CCCC3)nc21` was tested, and the inhibition was 1.97%. Molecule `CCN(CC(C)O)C(=O)c1ccc(-c2cccc(-c3nc4cccc(C)c4[nH]3)c2)cc1` (stereo not given) has an inhibition of 0.34%. In the case of `COc1ccc(N2CCN(CCCCNCc3ccc(NC(=O)c4cc(Cl)cc(Cl)c4)cc3)CC2)c(OC)c1`, the inhibition is reported as 3.33%. `COc1cc(Cc2cnc(N)nc2N)cc(OC)c1OCCCCCN1C(=O)c2ccccc2C1=O` gave an inhibition of 3.29%. In the case of `CN1CCCN(Cc2ccc(-c3ccc(NC(=O)c4cccc(C#N)c4)cc3)cc2)CC1`, the inhibition is reported as 2.3%. `Cc1cc(NC(c2ccc(Cl)cc2)c2ccc3cccnc3c2O)no1` (stereo not given) gave an inhibition of 16.6%. `CS(=O)(=O)N1CC2(CCN(CCC(NC(=O)NCc3ccc(Cl)c(Cl)c3)c3ccc(Cl)c(Cl)c3)CC2)c2ccccc21` (stereo not given) gave an inhibition of 0.66%. Molecule `CC1(C)NC(N)=NC(=N)N1OCCCNC(=O)c1ccc([N+](=O)[O-])cc1` has an inhibition of 4.23%. In the case of `COc1cc(C(=O)Nc2cccc(-c3nc4ccccc4[nH]3)c2)cc(OC)c1OC`, the inhibition is reported as 4.34%. `O=C(Cc1ccc(NC(=O)c2ccc(O)c(-c3ccc(Cl)c(Cl)c3)c2)cc1)NCCc1ccc(Cl)c(Cl)c1` was tested, and the inhibition was 2.01%. For `CCCCCCN1CCN(Cc2cccc(NC(=O)c3cccc(OCC)c3)c2)CC1`, the inhibition was 13.6%. For `COc1ccc2nc(C)cc(Nc3ccc(Oc4ccc(Br)c5ccccc45)c(Cl)c3)c2c1`, the inhibition was 9.47%.
